Reference: PubChem BioAssay AID1259341 (Broad Institute, 2017)
A number with no mark means an inactive call.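 Rule for the calls: active = activity change under -35% in any replicate well, with more than 20 beads read in that well; inactive = the rest.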

target: Caspase recruitment domain-containing protein 9 (Homo sapiens) + E3 ubiquitin-protein ligase TRIM62 (Homo sapiens) (UniProt Q9H257+Q9BVG3); assay: CARD9/TRIM62 protein interaction inhibitors – cell lysate, HEK293FT lysates, Luminex bead ELISA, primary screen (AID 1259341); details: PE fluorescence, hits give low values, concentration not given here;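 note: PE anti-Flag signal of Flag-CARD9 captured by myc-TRIM62 beads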
Sequence (Q9BVG3 whole entry, looked up, the tested form may be a part): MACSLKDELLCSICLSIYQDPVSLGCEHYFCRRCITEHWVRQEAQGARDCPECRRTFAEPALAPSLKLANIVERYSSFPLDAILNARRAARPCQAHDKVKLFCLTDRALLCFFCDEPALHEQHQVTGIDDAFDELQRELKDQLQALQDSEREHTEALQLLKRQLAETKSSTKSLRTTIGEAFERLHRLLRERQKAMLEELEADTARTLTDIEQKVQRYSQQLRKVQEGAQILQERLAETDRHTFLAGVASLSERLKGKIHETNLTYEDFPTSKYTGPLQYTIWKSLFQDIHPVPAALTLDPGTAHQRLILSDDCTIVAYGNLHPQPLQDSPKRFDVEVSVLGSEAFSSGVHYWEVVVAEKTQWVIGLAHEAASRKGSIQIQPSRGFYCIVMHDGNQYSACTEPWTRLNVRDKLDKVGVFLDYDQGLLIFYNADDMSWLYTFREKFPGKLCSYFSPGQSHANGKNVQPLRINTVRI
Sequence (Q9H257 whole entry, looked up, the tested form may be a part): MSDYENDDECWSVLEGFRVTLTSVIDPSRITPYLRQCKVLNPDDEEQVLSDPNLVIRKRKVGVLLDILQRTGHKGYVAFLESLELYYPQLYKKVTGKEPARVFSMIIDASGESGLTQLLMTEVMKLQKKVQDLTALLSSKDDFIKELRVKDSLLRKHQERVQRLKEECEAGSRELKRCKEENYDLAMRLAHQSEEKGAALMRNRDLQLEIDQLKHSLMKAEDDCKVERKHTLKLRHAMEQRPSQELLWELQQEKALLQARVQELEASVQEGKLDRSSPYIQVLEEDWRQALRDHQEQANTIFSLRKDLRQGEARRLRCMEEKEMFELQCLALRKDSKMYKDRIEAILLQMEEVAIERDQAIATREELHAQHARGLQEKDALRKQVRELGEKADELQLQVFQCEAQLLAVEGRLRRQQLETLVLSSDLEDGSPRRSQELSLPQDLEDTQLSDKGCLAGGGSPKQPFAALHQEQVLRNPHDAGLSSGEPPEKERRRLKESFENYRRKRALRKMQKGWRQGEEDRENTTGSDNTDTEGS

SMILES	activity change, negative = inhibition [%]
CCCCCn1c(NC(=O)c2ccco2)c(C(=O)OCC)c2nc3ccccc3nc21	-11.3
Nc1c(C(=O)NCc2ccco2)c2nc3ccccc3nc2n1CCN1CCOCC1	-14.4
Cc1ccc(S(=O)(=O)Cc2ccc(C(=O)N3CCC4(CC3)OCCO4)o2)cc1	1.47
O=C(NCCc1ccccc1)c1cc2cccnc2n(Cc2ccccc2)c1=O	-0.118
O=C(Nc1ccon1)c1cc2cccnc2n(Cc2ccccc2)c1=O	4.61
O=C(NC1(C(F)(F)F)Oc2ccc(Cl)cc2O1)N1CCC2(CC1)OCCO2 (configuration not stated)	-0.512
Nc1c2c(nc3ccccc13)CCN(Cc1ccccc1)C2	-1.61
